For 40 compounds, growth results are on record in PubChem BioAssay (NCI).

Compounds without any hit were thinned out: in the full panel of roughly 83,000, 20% have a hit.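 Treatment: one concentration, 48 hours, 96-well format. Scoring: percent growth, with anything below 10 considered active.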 A number with no mark means an inactive call. The source made the active and inactive calls.

This assay has as its system HL-60(TB) leukemia. Nature of the assay: NCI-60 one-dose screen, 48 h (100 = growth as untreated, 0 = no growth, -100 = all killed). Conditions: 10 µM unless noted.
Take `COc1ccc(-c2nc3cccc(O)c3c(=O)n2Cc2ccccc2)cc1COc1ccc(NC(C)=O)cc1`: the growth is 45.4% [3 µM]. In the case of `CC(=O)N1C(=S)NC(=O)C1CC(C)C` (stereo not given) it was 106%. With `O=S(=O)(NC1c2ccccc2C[C@H]1O)c1ccc(Cl)cc1Cl` (stereo not given in full) the figure was 98.1%; with `C=C1C(=O)O[C@@H]2/C=C(/C)C3=CC(=O)[C@@](C)(C[C@H](OC(=O)/C(C)=C\C)[C@@H]12)O3`, -11.9% (active); with `Cc1ccc(NC(=O)N[C@@H](Cc2cc(F)cc(F)c2)C(=O)NC2C(=O)N3CCC[C@H]3C(=O)N3CCCC[C@H]3C(=O)N[C@@H](C)C(=O)N3C[C@H](C)C[C@H]3C(=O)O[C@H]2C)c(F)c1` (stereo not given in full), 13.4%. As for `COC(=O)CCSC1=C(C)C(=O)c2ccccc2C1=O`, the growth was 34.9%.

As for `O=C(NCCCNc1cc(-c2cn(-c3ccccc3)nc2-c2cccc(O)c2)ccn1)Nc1cc(C(F)(F)F)cc(C(F)(F)F)c1`, the growth was 71.9%. In the case of `NCCNC(=O)c1cccc(COc2ccccc2NC(=O)c2cc(Br)c(Br)[nH]2)c1` it was 69.5%. With `Cc1cnc2nc(NN)[nH]n12` the figure was 100%. With `COC(=O)c1cccc(NC2=C(Cl)C(=O)c3nc(C)ccc3C2=O)c1` the figure was 24.3%. Turning to `CC(=O)Nc1cccc(Nc2nc(N[C@H](C)c3ccccc3)c3ccccc3n2)c1`, the growth is 13.6%. With `Oc1ccccc1-c1nnc(SCc2ccc(O)c3ncccc23)o1` the figure was 26.3%; with `O=C(COc1cccc2cccnc12)Nc1ccc(C(=O)/C=C/c2ccc(Cl)cc2)cc1`, 64.4%; with `Clc1ccc2c(NCCCN3CCOCC3)c3oc4ccccc4c3nc2c1`, 37.9%.

On to `CC1(C)[C@@H](O)CC[C@]2(C)[C@H]3CC[C@@H]4[C@H]5[C@H](C(=O)/C=C\c6ccncc6)CC[C@]5(O)CC[C@@]4(C)[C@]3(C)CC[C@@H]12`, for which the growth is 26.4%. With `N#Cc1c(-c2cccs2)cc(-c2cnccn2)nc1SCC(=O)N/N=C/c1cccs1` the figure was 96.2%; with `CNC(=O)c1cc(-c2ccc(NS(=O)(=O)c3ccc(C)cc3)cc2)nc2cccnc12`, 113%.

For the compound `COc1cc(NC(=O)Nc2cccc(-c3cc(=O)c4c(OC)c(OC)c(OC)cc4o3)c2)cc(OC)c1OC`, the growth was 45%. Regarding `O=C(NCCCNc1cc(-c2cn(-c3ccccc3)nc2-c2cccc(O)c2)ccn1)Nc1ccc(F)cc1`, the growth was 1.09% (active). In the case of `COc1cc(C(=O)c2cc(C(C)=O)c3c4ccccc4ccn23)cc(OC)c1OC`, the growth was 32.9%. With `Cc1cc(C(=O)Nc2ccc(SC#N)cc2)c(C)o1` the figure was 47.7%; with `O=C(NNc1nc2cc(F)c(F)cc2n2cccc12)c1cccnn1`, -2.31% (active); with `COc1cc(-c2nn(C(C)(C)C)cc2-c2ccnc(NCCCNS(=O)(=O)c3ccc(Cl)cc3)n2)ccc1Cl`, 64.9%.

As to `COc1cccc(/C=C/C(=O)c2ccc(NC(=O)COc3cccc4cccnc34)cc2)c1`, the growth is 80.5%. With `Nc1nc(-c2cccc([N+](=O)[O-])c2)c(N=Nc2ccccc2Cl)s1` the figure was 93.7%; with `CN1CCN(Cc2ccc(NC(=O)c3cncc(C#Cc4cnc5ccc(N6CCN(C)CC6)nn45)c3)cc2C(F)(F)F)CC1`, -31.5% (active); with `O=C1NC(=O)/C(=C/c2ccc(OCc3cc4ccccc4nc3Cl)cc2)S1`, 100%. With `CN1CCN(c2ccc(C(=O)/C=C/c3cc(F)cc(C(F)(F)F)c3)cc2)CC1` the figure was 3.06% (active); with `COc1ccc(CNS(=O)(=O)/N=C2\NC(=O)NC2=C(Cl)Cl)cc1`, -11.1% (active).

For the compound `O=S(=O)(Nc1cc(Cl)c(F)c(Cl)c1)c1ccc(-c2cnc(C3CC3)o2)cc1`, the growth was 14.1%. In the case of `COc1ccc(-c2cc(-c3ccc(Cl)cc3)nc3nc(N)nn23)cc1` it was 72.2%.

As to `COc1cc(/C=C/C(=O)c2ccc(NC(=O)CSc3nnc(-c4ccc(-c5nc6ccc(Cl)cc6[nH]5)cc4)o3)cc2)cc(OC)c1OC`, the growth is 73.6%. With `CCCC(=O)NC(c1cccnc1)c1ccc2c(C)ccnc2c1O` (stereo not given) the figure was 6.67% (active); with `O=C(Nc1nonc1-c1ccccc1)c1ccc(C(F)(F)F)cc1`, 79.1%; with `COc1ccc(C2c3sc4c(C)cccc4c3Oc3nc(CC(=O)Nc4ccccc4)[nH]c(=O)c32)cc1` (stereo not given), 146%.

For the compound `C/C(=N/Nc1nc(N/N=C(/C)c2ccc([N+](=O)[O-])cc2)nc(N2CCOCC2)n1)c1ccc([N+](=O)[O-])cc1`, the growth was 92.6%.

In the case of `O=C(O)c1ccc(-n2cc(CNc3cc(F)c(F)c(F)c3)c(-c3cccc(F)c3)n2)cc1`, the growth is 108%. With `CCN(CC)CCn1c2ccc(O)cc2c2sc3cc(OC)ccc3c(=O)c21` the figure was 16.5%; with `COc1cccc(NC2=CC(=O)C(C)=C(C)C2=O)c1`, 3.49% (active).

On to `O=C(Cn1cc(CN2C(=O)c3ccc([N+](=O)[O-])cc3C2=O)nn1)Nc1ccccc1Br`, for which the growth is 101%.
